Source: PubChem
Only some compounds are listed: those with a hit (about 1.2% of all), similar ones and a draw of the others.
PfHsp40 yeast: rescue of yeast from PfHsp40 toxicity, primary screen, S. cerevisiae, ATP luminescence; S. cerevisiae expressing PfHsp40, growth rescue; growth rescue, % at 12.5 µM; 340,000 compounds, 0.68% hits; AID 504582, 2011; in the data active = growth rescue above about 28%, passing the limit was not always enough;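 also: yeast W303a lacking pdr1 and pdr3 grown in galactose medium; growth measured after three days at 30 °C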
PrP 5UTR inh: inhibition of PrP 5' UTR reporter expression; cell-based PrP 5' UTR mRNA reporter, plate reader; inhibition, % (test concentration not listed); 340,000 compounds, 0.35% hits; AID 488862, 2010; in the data active = inhibition above about 52%; also: 0 = median of the neutral control wells
FadD28 binding: inhibitors of FadD28 bisubstrate probe binding, primary screen, biochemical, fluorescence polarization, single point; 360,000 compounds, 0.22% hits; AID 588549, 2011; Mycobacterium tuberculosis FadD28 fatty-acid-AMP ligase; inhibition, % at 12.5 µM; in the data active = inhibition above about 8.5%, passing the limit was not always enough
Yp Topo-I inh: Yersinia pestis topoisomerase I inhibitors, primary screen, biochemical, cleavage product accumulation, plate reader, single point | DNA topoisomerase I (Yersinia pestis CO92) | Y. pestis Topo-I cleavage product accumulation | activity, % at 10 µM | 360,000 compounds, 0.064% hits; in the data active = activity above about 50%, passing the limit was not always enough
Mtb BioA inh: M. tuberculosis BioA enzyme inhibitors, primary screen, biochemical, plate reader, single point, HTS; 7,8-diaminopelargonic acid synthase BioA (Mycobacterium tuberculosis); 360,000 compounds, 0.096% hits; purified M. tuberculosis BioA enzyme; inhibition, % at 9.99 µM; in the data active = inhibition above about 40%
TcdB GH inh: TcdB glycohydrolase inhibitors, primary screen, biochemical, single point, plate reader; Toxin B (Clostridioides difficile), P18177; TcdB glycohydrolase enzymatic assay; inhibition, % at 9.99 µM; 350,000 compounds, 0.24% hits; in the data active = inhibition above about 10%
Active calls of the source: *; u = inconclusive; x = not tested or not shown.

SMILES | PfHsp40 yeast | PrP 5UTR inh | FadD28 binding | Yp Topo-I inh | Mtb BioA inh | TcdB GH inh
COCCN1CC(=O)N(c2cccc(C)c2C)C(c2ccc(Cl)cc2)C1=O (stereo not given) | -0.1 | -13.4 | -0.4 | -0.2 | 3.2 | x
O=S(OCCN1CCOCC1)C(c1ccccc1)c1ccccc1 (stereo not given) | 109.4* | -7.7 | -2.8 | 1.7 | -0.4 | 0.2
O=C(Nc1ccc2nn(-c3ccc(F)cc3)nc2c1)c1cccnc1 | 0.3 | -28.6 | -1.8 | -3.2 | x | 0.4
O=C(Nc1ccccc1)c1ccc(Br)c(S(=O)(=O)Nc2ccccn2)c1 | 47.6* | -15.6 | 0.4 | -2.8 | 0.5 | 0.5
Cc1cc(/C=C2\C(=O)NC(=O)N(Cc3ccccc3)C2=O)c(C)n1-c1ccc(Cl)c(C(=O)O)c1 | -0.4 | -26.1 | 16.0* | -5.6 | x | -2.5
CCCCCCC[C@@H](C/C=C/CCC(=O)O)OC | -0.1 | -19.9 | -3.2 | 6.3 | 1.9 | -0.6
CCOC(=O)c1c(NC(=O)CSc2nnc(CNc3ccc(F)cc3)o2)sc(C(C)=O)c1C | 1.7 | -28.0 | -2.7 | 0.8 | x | x
c1ccc(-c2ccccc2-c2nc(-c3ccncc3)no2)cc1 | 32.3* | 7.1 | -1.9 | 19.8 | -0.6 | x
COc1ccccc1-c1ccc(Nc2ccc(C(=O)N3CCOCC3)cc2)nn1 | 0.1 | 1.9 | -0.1 | -7.1 | -2.4 | x
CO[C@@H](CN(C)Cc1cc(F)ccc1F)[C@@H](C)CN(C(=O)Nc1ccc(C(F)(F)F)cc1)[C@@H](C)CO | x | x | x | x | -0.4 | 0.5
CC(=O)Nc1ccc(S(=O)(=O)N2CCCC(C(=O)O)C2)cc1 (stereo not given) | -0.8 | 1.3 | -0.5 | 4.1 | x | 18.0*
CC(=O)c1ccc(Nc2ccc(-c3ccccc3F)nn2)cc1 | -0.3 | -117.3 | -2.9 | 1.1 | x | 10.3*
COC(=O)C[C@@H]1CC[C@@H]2[C@H](COc3ccc(NC(=O)Nc4ccc(C)cc4)cc3C(=O)N2C)O1 | x | x | x | x | 2.7 | 1.3
O=C(O)c1[nH]c2ccccc2c1C(c1c(F)cccc1Cl)c1c(C(=O)O)[nH]c2ccccc12 | 7.2 | -20.5 | 24.1* | -3.2 | 0.4 | -0.4
O=[N+]([O-])c1ccc(OCCCn2cncn2)cc1 | 50.7* | 9.5 | -0.4 | 0.7 | -0.1 | -0.9
O=C(Nc1nnc(C2CC2)o1)c1ccc(S(=O)(=O)N2CCCCC2)cc1 | -0.4 | -19.7 | -4.4 | -0.9 | -0.4 | 1.9
CN1C(=O)c2cc(NC(=O)C3CCCC3)ccc2OC[C@H]2O[C@H](CC(=O)NCC3CC3)CC[C@@H]21 | x | x | x | x | 1.8 | -0.1
COc1ccc(-c2cn(CCNC(=O)[C@H](Cc3ccccc3)NS(=O)(=O)c3ccc(C)cc3)nn2)cc1OC | x | x | x | x | 1.0 | 1.3
O=C(/C=C/c1ccc(O)cc1)c1ccccc1 | 1.5 | -67.5 | -3.8 | -1.9 | x | 15.2*
CC(C)(C)OC(=O)NCC(=O)Oc1cc2oc(=O)cc(-c3ccccc3)c2cc1Cl | 23.1 | -6.0 | -1.5 | 0.7 | x | -0.7
CCOc1ccc(Cn2cc(F)c(=O)[nH]c2=O)cc1 | 0.9 | -5.3 | 1.4 | -7.8 | -1.6 | 1.0
Cc1cc(C)nc(SCC(=O)c2ccc(O)c(O)c2)n1 | -0.6 | 12.4 | 0.3 | 2.5 | -0.5 | 10.9*
Cc1ccccc1N1C(=O)CC(N(O)c2ccccc2)C1=O (stereo not given) | -1.0 | -17.8 | -3.0 | 5.5 | -0.5 | x
CN(C)S(=O)(=O)c1cccc(NC(=S)NNC(=O)c2cc3ccccc3cc2O)c1 | 219.5* | -13.0 | u | -1.1 | -1.5 | 0.4
C[C@H]1CCCCO[C@@H](CN(C)C(=O)Nc2ccccc2)[C@@H](C)CN([C@@H](C)CO)C(=O)c2cc(NC(=O)Nc3cccc4ccccc34)ccc2O1 | x | x | x | x | -1.8 | 0.4
Cc1noc(C)c1S(=O)(=O)Nc1ccc2c(c1)C(=O)N([C@@H](C)CO)C[C@@H](C)[C@@H](CN(C)C(=O)Nc1ccc(F)cc1)OCCCC[C@@H](C)O2 | x | x | x | x | -0.1 | -1.1
CSC(=NCc1ccc(F)cc1)NS(=O)(=O)c1cccs1 | 0.0 | -16.3 | -1.9 | -1.5 | x | 2.1
CC(=NNC(=S)N1CCN(c2ccccn2)CC1)c1nccs1 | 108.4* | -2.5 | -3.1 | 1.6 | x | x
Cc1ccc(-n2cccc2/C=C2/NC(=O)N(CC(=O)Nc3cccc(C)c3)C2=O)cc1 | -1.4 | -6.7 | u | -3.9 | x | 0.6
Cc1noc(C)c1NC(=O)N(C)C[C@H]1OCCCC[C@H](C)Oc2ccc(NS(C)(=O)=O)cc2C(=O)N([C@@H](C)CO)C[C@H]1C | x | x | x | x | -3.0 | x
